Reference: PubChem BioAssay AID623911 (Vanderbilt High Throughput Screening Facility, 2012)
About 770 (37%) of roughly 2,100 compounds were called active. Some of the results follow. A number with no mark means an inactive call.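 The calls were made as follows: active = by-eye trace score of 1 for enhancers or -1 for inhibitors, so actives lie on both sides (some results past the limit were not filed as active); inactive = score 0, or 3 fluorescent, or 4 baseline rise.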

molecular target: G protein-activated inward rectifier potassium channel 2 (Homo sapiens) + G protein-activated inward rectifier potassium channel 1 (Homo sapiens) (UniProt P48051+P48549); test: GIRK1/2 thallium flux modulators, retest, confirmation, cell-based, HEK293 rmGlu8/hGIRK1/2, FluoZin-2 (AID 623911); conditions: HEK293 rmGlu8/hGIRK1/2, thallium flux FluoZin-2; actives lie on both sides; glutamate co-added at its EC20 level
Sequence (P48051 whole entry, looked up): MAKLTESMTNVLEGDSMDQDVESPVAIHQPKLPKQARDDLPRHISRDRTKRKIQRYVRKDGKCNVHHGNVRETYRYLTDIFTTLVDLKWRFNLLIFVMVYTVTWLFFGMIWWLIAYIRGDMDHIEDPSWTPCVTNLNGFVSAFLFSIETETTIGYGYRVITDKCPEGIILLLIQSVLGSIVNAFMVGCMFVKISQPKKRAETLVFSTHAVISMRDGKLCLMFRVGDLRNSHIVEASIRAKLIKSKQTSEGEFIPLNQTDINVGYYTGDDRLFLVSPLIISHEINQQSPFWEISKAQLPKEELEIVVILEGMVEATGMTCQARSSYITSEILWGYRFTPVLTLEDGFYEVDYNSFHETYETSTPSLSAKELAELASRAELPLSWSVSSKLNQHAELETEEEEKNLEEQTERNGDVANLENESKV
Sequence (P48549 whole entry, looked up): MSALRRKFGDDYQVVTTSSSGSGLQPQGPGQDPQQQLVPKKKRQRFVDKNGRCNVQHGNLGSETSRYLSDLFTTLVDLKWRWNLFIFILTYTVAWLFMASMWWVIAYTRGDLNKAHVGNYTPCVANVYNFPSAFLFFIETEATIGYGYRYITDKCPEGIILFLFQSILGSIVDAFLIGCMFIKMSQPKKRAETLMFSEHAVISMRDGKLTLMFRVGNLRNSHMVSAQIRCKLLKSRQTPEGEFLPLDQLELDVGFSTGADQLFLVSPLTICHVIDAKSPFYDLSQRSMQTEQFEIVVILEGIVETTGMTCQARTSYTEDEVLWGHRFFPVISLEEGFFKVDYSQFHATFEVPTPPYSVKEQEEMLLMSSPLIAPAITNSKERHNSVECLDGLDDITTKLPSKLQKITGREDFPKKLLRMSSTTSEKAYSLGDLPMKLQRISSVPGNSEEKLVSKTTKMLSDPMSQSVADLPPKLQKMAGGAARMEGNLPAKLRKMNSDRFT

| Structure (SMILES) | manual score |
| --- | --- |
| CN(C)CCCOc1nc2c(c(=O)n(C)c(=O)n2C)n1C | 0 |
| c1cc2c(cc1C1=Nn3c(nnc3C3CCCCC3)SC1)OCO2 | 0 |
| O=c1c(O)c(-c2cccs2)oc2ccc(Cl)cc12 | 3 |
| CCC1Oc2ccc(C)cc2N(CC(=O)N(Cc2ccc(C)o2)C2CCCC2)C1=O (stereo unspecified) | -1 (active) |
| COc1ccc(C(=O)NC(=S)N(Cc2ccccc2)Cc2ccccc2)cc1 | 1 (active) |
| Cc1cccc(OCc2nnc(SCC(=O)N3CCc4ccccc43)n2C)c1 | 0 |
| C=CCSc1nc2sc3c(c2c(=O)n1CC)CCc1ccccc1-3 | 1 (active) |
| CCCN1C(=O)/C(=C/c2ccc(N3CCCC3)c(C)c2)NC1=S | 3 |
| CCOn1c(=O)c(-c2cccs2)[n+]([O-])c2ccccc21 | 3 |
| C/C(CC(=O)NCC(C)C)=N\NC(=O)COc1cc(C)c(Br)cc1Br | 1 (active) |
| O=C(NCCCCNC(=O)c1cccnc1)c1cccnc1 | 0 |
| O=C1CC(c2ccncc2)c2cc3c(cc2N1)OCCO3 (stereo unspecified) | 0 |
| COC(=O)c1ccc(CSc2nnc(Nc3ccccc3OC)s2)o1 | 0 |
| COc1ccc(Cn2nnnc2C(c2ccccc2Cl)N2CCN(C3CCCC3)CC2)cc1 (stereo unspecified) | -1 (active) |
| CCN(CC)c1ccc2c(c1)OC(N)=C(C#N)C2c1cccnc1 (stereo unspecified) | 3 |
| COc1ccc(C(=O)NC(=S)NNC(=O)CCc2ccccc2)cc1 | 1 (active) |

| Structure (SMILES) | manual score |
| --- | --- |
| CCOC(=O)c1c(NS(=O)(=O)c2ccc(Br)cc2)sc2c1CCC2 | 1 (active) |
| CCCn1c(=N)n(CCOc2ccc(OC)cc2)c2ccccc21 | -1 (active) |
| Cc1ccc(C(=O)CC(=O)c2cc(Cl)ccc2O)cc1 | 0 |
| COC(=O)CSc1nnc(SCc2ccc(OC)cc2)s1 | 0 |
| COc1ccc(C(=O)Nc2ccc(S(=O)(=O)NCc3ccco3)cc2)cc1OC | 0 |
| O=c1oc(-c2ccc(Br)o2)nc2ccccc12 | 0 |
| COC(=O)c1ccccc1NC(=O)Nc1cnccn1 | 0.5 |
| CCCCN(Cc1ccccc1)S(=O)(=O)c1ccc2[nH]c(=O)oc2c1 | 0 |
| CN(C)C(=O)CSc1cccc2cccnc12 | 0 |
| CCOC(=O)c1c(-c2ccccc2)csc1NC(=S)NC | 1 (active) |
| CCCCN(CCCC)C(=S)NC(=O)C(C)(C)C | 1 (active) |
| c1ccc2c(NC3CCCC3)nnc(NC3CCCC3)c2c1 | -1 (active) |
| CC(C)=CCC(C)(C)CNC(=O)NC1CCCCC1 | 1 (active) |
| S=C(NCc1ccc(Cl)cc1Cl)Nc1ccccc1 | 1 (active) |
| CC(C)(C)C1CCC2(CC1)Nc1cccc3cccc(c13)N2 | 0 |
